# Screening results as filed in PubChem BioAssay.
# Most compounds without a hit are left out; they make up all but 8.7% or so of the library.
# AMA1-RON2 inh: qHTS for Inhibitors of AMA1-RON; Towards Development of Antimalarial Drug Lead: Primary Screen. AlphaScreen AMA1-biotinylated RON2 peptide binding. Potency, µM (doses to about 58.2 µM), most hits filed as inhibitors. 0.2% of 360,000 active. AID 720542, 2013; note: nearly all actives have a fitted effect of over 45% in size
#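 AMA1 (3D7) with his tag at 25 nM final met compounds first, then biotinylated RON2 peptide at 25 nM; detection used donor plus acceptor beads, 10 µg/mL apiece, read by AlphaScreen after 30 min at room temperature.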
# Pf growth 48h: Primary qHTS for delayed death inhibitors of the malarial parasite plastid, 48 hour incubation. P. falciparum luciferase growth in erythrocytes, 48 h. Potency, µM (highest dose often 28.7 µM), most hits filed as inhibitors. 5.9% of 310,000 active
#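 Firefly luciferase activity from engineered P. falciparum reports growth; inhibitors lower the luminescent signal. Cultures contained 2% hematocrit erythrocytes at 0.1% final parasitemia.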
# VACV Venus inh: qHTS for Stage-Specific Inhibitors of Vaccinia Orthopoxvirus: Venus Reporter Primary qHTS. Vaccinia virus Venus reporter expression, fluorescence. Potency, µM (doses to about 36.5 µM), actives largely listed as inhibitors. 0.46% of 330,000 active. AID 720580, 2013; calls by dose curve; tested in A549 cells; note: nearly all actives have a fitted effect of over 30% in size
# Pf growth 96h: Primary qHTS for delayed death inhibitors of the malarial parasite plastid, 96 hour incubation; 6.9% of 320,000 active; P. falciparum luciferase reporter growth, 96 h; Potency, µM (highest dose often 28.7 µM), hits mostly inhibitors
#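 Parasite growth measured via integrated firefly luciferase reporter in P. falciparum. Infected erythrocytes at 2% hematocrit, 0.05% parasitemia final were treated 96 hours at 37 C under 5% CO2, and luminescence was read.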
# VACV mCherry inh: qHTS for Stage-Specific Inhibitors of Vaccinia Orthopoxvirus: mCherry Reporter Primary qHTS | Vaccinia virus mCherry reporter infection, fluorescence | Potency, µM (top dose mostly 36.5 µM), most hits filed as inhibitors | 0.63% of 310,000 active; calls by dose curve; tested in A549 cells; note: nearly all actives have a fitted effect of over 35% in size
# Hits are given with their value; n = inactive; u = inconclusive; x = no result given; [ ] = another dose, or the depositor's remark. Unless noted, calls come from the whole dose curve; as a rule, active = well fitted curve in the direction sought with a large enough effect; inconclusive = small, poorly fitted or top-dose-only effect, or another doubt; inactive = no such curve, though single readings can be large; an effect the other way counts as inactive or inconclusive.
SMILES,AMA1-RON2 inh,Pf growth 48h,VACV Venus inh,Pf growth 96h,VACV mCherry inh
CCOC(=O)C1(CCOc2ccccc2)CCN(Cc2ccc(O)c(OC)c2)CC1,n,12µM,x,n,x
COc1ccc(Nc2nc(N)c([N+](=O)[O-])c(NC3CCCCC3)n2)cc1,n,u,u,10µM,u
CC(NC(=S)Nc1ccccc1Cl)C(c1cccs1)N1CCCC1 (stereo not given),n,u,n,11.7µM,n
Cc1ccc(NC(=O)c2oc3ccc(S(=O)(=O)N4CCCCC4)cc3c2C)c(C)c1,x,x,n,x,n
Cc1cccc(-n2c(SCC(=O)c3c(N)n(C4CC4)c(=O)[nH]c3=O)nnc2N2CCOCC2)c1,n,u,x,5.22µM,x
CCCCCCC[N+](CC)(CC)CCCCc1ccc(Cl)cc1,n,0.47µM,n,0.47µM,n
Cc1cccc(C(C)n2nnc3ccccc32)c1O (stereo not given),n,15µM,n,10µM,n
Cc1ccc(O)c(C(=O)c2cc(C(=O)NCc3ccccc3)c(=O)n(Cc3ccccc3)c2)c1,n,3.7µM,n,u,n
O=c1oc2ccccc2nc1/C=C(\O)c1ccc(Br)cc1,n,1.85µM,x,u,x
CCOc1ccc(N2CC(NC(=O)C3CCCC3)CC2=O)cc1 (stereo not given),x,x,n,x,n
Cc1cc(C)n(-c2nc(-n3nc(C)cc3C)c3c4c(sc3n2)COC(C)(C)C4)n1,x,u,x,1µM,x
Cc1ccnc(NCc2c(O)ccc3ccccc23)c1,n,n,x,0.093µM,x
Cc1cc(C)n(-c2ncnc3sc4c(c23)CCCC4)n1,n,n,n,13µM,n
CCN(CC)CCCC(C)Nc1nccc2c(Cl)cccc12 (stereo not given),n,x,u,x,n
C/C(=N\NC(=O)c1ccc(Br)cc1)c1ccccc1,n,n,u,n,n[1.46 µM]
Cc1cccc(OCC(=O)NCc2ccc3c(c2)CCN3C(=O)c2ccc(Cl)cc2)c1,x,x,n,x,n
Fc1ccccc1CCNc1c2c(nc3ncnn13)CCCC2,n,n,u,n,n
CCOC(=O)C1CCN(C(=O)Cn2c(-c3cccs3)cc3cc(Cl)ccc32)CC1,x,x,n,x,n
CCOc1ccc2nc(NC(=O)CS(=O)(=O)c3ccc(Cl)cc3)sc2c1,x,x,n,x,n
COc1ccc(CN2C(=O)C(C)Oc3ccccc32)cc1 (stereo not given),n,n,x,u,x
Clc1ccc2c(N/N=C/c3cccnc3)ccnc2c1,n,0.66µM,n,0.83µM,u
COc1ccc(OC)c(C(c2nnnn2C2CCCC2)N2CCN(c3ccc(F)cc3)CC2)c1 (stereo not given),n,12µM,n,n,x
CC(=O)Nc1ccc(NC(=O)Cn2cc3c(n2)CCCCC3)cc1,x,x,n,x,n
COc1ccc(OC)c(CCNC(=O)c2cnn(-c3ccccc3)c2-n2cccc2)c1,x,x,n,x,n
CCCc1nc2oc3c(NCCN(C)C)ncnc3c2c2c1CCCC2,n,13µM,x,u,x
SMILES,AMA1-RON2 inh,Pf growth 48h,VACV Venus inh,Pf growth 96h,VACV mCherry inh
Cc1ccnc(NS(=O)(=O)c2cc(-c3cc(C)no3)ccc2C(C)C)c1,n,n,x,10µM,x
O=C(NCCN1CCOCC1)c1ccc2c(c1)N(Cc1ccccc1F)C(=O)c1ccccc1S2,n,u,n,u,n
CCc1c(C)c2ccc(O)c(CN3CCCC3)c2oc1=O,n,u,n,11.7µM,n
COc1ccccc1NC(C)C(=O)c1c[nH]c2ccccc12 (stereo not given),x,x,n,x,n
CCC(=O)N1CCN(c2nnc(-c3ccccc3)c3ccccc23)CC1,n,n,n,n,n
CC/C(=N\NC(=S)Nc1cccc(C)c1)c1ccccc1,n,9.3µM,n,u,u
NC(=O)C1(N2CCCCC2)CCN(C(=O)Nc2ccc(F)cc2F)CC1,x,x,n,x,n
CCCOC(=O)NC(CC)COC(=O)Nc1cccc(C)c1C (stereo not given),n,n,n,9.28µM,x
C=CCN(c1ccccc1)S(=O)(=O)c1cccc(C(=O)OCC(=O)NCCOC)c1,n,n,x,n,x
CN1C(=O)CC(c2cn(Cc3ccccc3)c3ccccc23)C1=O (stereo not given),n,u,x,2.62µM,x
COc1ccc(OCC(=O)N2CCN(c3nnc(-c4ccc(C)cc4)c4ccccc34)CC2)cc1,n,u,u,u,u
COc1cc2nc(N3CCN(c4cc(C)ccc4C)CC3)nc(N)c2cc1OC,n,1.9µM,10µM,n,u
COC(=O)[C@@H]1C[C@@H](NC(=O)c2cnsn2)CN1Cc1ccc(Cl)cc1,x,x,n,x,n
COc1ccc(C(=O)NCCCC2CCCC2)cc1OC1CCN(C(C)C)CC1,n,x,n,x,n
COc1cc(CNc2ccc(N3CCCC3)cc2)cc(Cl)c1OC,u,3.3µM,n,n,n
CC(C)c1ccc(NC(=O)CN2C(=O)c3cccc4cccc2c34)cc1,x,x,n,x,n
C=CCn1c(C)cc(/C([O-])=C(/C(=S)Nc2ccc(OC(F)F)cc2)[n+]2ccc(N(C)C)cc2)c1C,n,u,n,3.7µM,n
COc1ccccc1CNC(=O)C1CCN(Cc2nc(-c3cccc(Cl)c3)oc2C)CC1,n,10.4µM,x,n,x
CCN1CCN(Cc2c(O)ccc3c(=O)c(-c4ccccc4OC)coc23)CC1,n,u,n,x,n
Cc1ccc(Cl)cc1N1CCN(C(=O)Cc2c(C(=O)O)c(C)cn2C)CC1,x,x,n,x,n
COc1ccccc1-c1ccc(C(=O)NCCN2CCOCC2)c(N2CCN(c3ccccc3F)CC2)n1,x,x,n,x,n
CC(/C=N/NC(=O)c1ccncc1)=C\c1ccccc1,n,u,n,n,n
COc1cc2c(cc1OC)-c1cc(Nc3cccc(F)c3)nc(=O)n1CC2,n,u,n,4.1µM,n
O=c1[nH]c(C2CCCN(S(=O)(=O)c3ccccc3F)C2)nc2c1nnn2Cc1ccccc1Cl (stereo not given),n,u,n,12µM,u
O=c1c(-c2ccc(Cl)cc2)c(C(F)(F)F)oc2c(CN3CCCCC3)c(O)ccc12,x,x,n,x,n
SMILES,AMA1-RON2 inh,Pf growth 48h,VACV Venus inh,Pf growth 96h,VACV mCherry inh
Cc1ccc2nc(N3C(=O)C(O)=C(C(=O)c4ccco4)C3c3ccc(C)o3)sc2c1 (stereo not given),n,n,n,5.2µM,u
CCc1nnc2sc(-c3ccc(NC(=O)CSc4ccc(Cl)cc4)cc3)nn12,n,x,n,x,x
CC(=O)NC(c1ccc(N(C)C)cc1)c1cc(Cl)c2cccnc2c1O (stereo not given),n,x,u,x,3.2µM
Cc1cccc(OCC(=O)Nc2cc(C)ccc2O)c1,n,12µM,u,u,x
N#Cc1cc(C(=O)c2cc(Br)ccc2O)cn(Cc2ccccc2)c1=O,n,u,n,u,n
Cc1cc2c(cc1C)[n+](C)cn2CC(O)COCc1ccccc1 (stereo not given),n,n,n,u,n
COc1ccc(-c2nnc(N3CCOCC3)c3ccccc23)cc1,n,n,x,13µM,x
